Read-out in assay [1]: Monokine induced gamma interferon (MIG), CXCL9 (gene 4283)
The assay is described as follows: BSK_hDFCGF_MIG: BioMAP Diversity Plus: hDFCGF Assay for Monokine induced gamma interferon (MIG) Biomarker Activity (AID 2283063). The conditions noted are these: primary human foreskin fibroblasts; actives raise or lower the signal. In short, it runs like this: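 ELISA read-out of MIG from primary human dermal fibroblasts 24 h post-dosing. Gain or loss of signal fitted bidirectionally, DMSO as baseline.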

Read-out in assay [2]: Matrix Metallopeptidase 1 (MMP1), MMP1 (gene 4312)
The assay is described as follows: BSK_hDFCGF_MMP1: BioMAP Diversity Plus: hDFCGF Assay for Matrix Metallopeptidase 1 (MMP1) Biomarker Activity (AID 2283064). Particulars: primary human foreskin fibroblasts; actives raise or lower the signal. In short, it runs like this: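 Primary human foreskin fibroblasts in the hDFCGF system were dosed with test chemical, and MMP1 was measured by ELISA 24 h later. Values come from bidirectional curve fitting against the DMSO baseline.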

Read-out in assay [3]: Vascular cell adhesion molecule 1 (VCAM1), VCAM1 (gene 7412)
Kind of assay: BSK_hDFCGF_VCAM1: BioMAP Diversity Plus: hDFCGF Assay for Vascular cell adhesion molecule 1 (VCAM1) Biomarker Activity (AID 2283065).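 As to AC50: VCAM-1 protein level quantified by ELISA after 24 h chemical exposure.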 Particulars: primary human foreskin fibroblasts; actives raise or lower the signal. In short, it runs like this:
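Primary human foreskin fibroblasts (hDFCGF system) were dosed with chemical and VCAM-1 was measured by ELISA 24 h later. Bidirectional curve fitting used DMSO as negative control and activity baseline.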

Read-out in assay [4]: Intercellular Adhesion Molecule 1 (ICAM1), ICAM1 (gene 3383)
Kind of assay: BSK_KF3CT_ICAM1: BioMAP Diversity Plus: KF3CT Assay for Intercellular Adhesion Molecule 1 (ICAM1) Biomarker Activity (AID 2283067). Particulars: primary human keratinocytes with fibroblasts; actives raise or lower the signal. In short, it runs like this:
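Human keratinocyte plus foreskin fibroblast primary co-culture was exposed to chemical for 24 h. ICAM-1 was then quantified by ELISA, and the data were fit bidirectionally against DMSO as the negative control and baseline.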

Read-out in assay [5]: Interferon-gamma inducible Protein 10 (IP10), CXCL10 (gene 3627)
Kind of assay: BSK_KF3CT_IP10: BioMAP Diversity Plus: KF3CT Assay for Interferon-gamma inducible Protein 10 (IP10) Biomarker Activity (AID 2283068). Particulars: primary human keratinocytes with fibroblasts; actives raise or lower the signal. In short, it runs like this:
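In a primary skin co-culture of keratinocytes and fibroblasts, IP-10 is quantified by ELISA at 24 h after dosing. SRB staining of parallel wells monitors overt toxicity. Curves are fitted both directions against DMSO.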

Assay [6] can be described thus: BSK_KF3CT_SRB: Viability Assessment in the BioMAP Diversity Plus: KF3CT Assay (AID 2283069).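 Also: total protein by sulforhodamine B staining as a cytotoxicity measure; read 24 h after compound addition.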 The conditions noted are these: primary human keratinocytes with fibroblasts. In short, it runs like this:
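Human primary keratinocyte plus foreskin fibroblast co-culture exposed to chemicals for 24 h. Total protein measured by 0.1% sulforhodamine B staining after 10% TCA fixation, read at 560 nm; bidirectional fitting versus DMSO baseline.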

Read-out in assay [7]: TIMP metallopeptidase inhibitor 2 (TIMP2), TIMP2 (gene 7077)
Kind of assay: BSK_KF3CT_TIMP2: BioMAP Diversity Plus: KF3CT Assay for TIMP metallopeptidase inhibitor 2 (TIMP2) Biomarker Activity (AID 2283071). Particulars: primary human keratinocytes with fibroblasts; actives raise or lower the signal. In short, it runs like this:
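Co-culture of human primary keratinocytes and foreskin fibroblasts, measured 24 h after chemical dosing. TIMP-2 quantified by ELISA and fitted in both directions relative to DMSO. Cytotoxicity checked in parallel cultures by SRB total-protein staining.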

Read-out in assay [8]: Transforming growth factor beta 1 (TGFb1), TGFB1 (gene 7040)
Kind of assay: BSK_KF3CT_TGFb1: BioMAP Diversity Plus: KF3CT Assay for Transforming growth factor beta 1 (TGFb1) Biomarker Activity (AID 2283072). The conditions noted are these: primary human keratinocytes with fibroblasts; actives raise or lower the signal. In short, it runs like this:
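Human keratinocyte/foreskin fibroblast co-culture; TGF-b1 measured by ELISA 24 h after dosing, fitted bidirectionally versus DMSO. Cytotoxicity checked in parallel cultures by total protein (SRB staining, 560 nm).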

Read-out in assay [9]: C-C motif chemokine 2 (Homo sapiens) (UniProt P13500)
Kind of assay: BSK_KF3CT_MCP1: BioMAP Diversity Plus: KF3CT Assay for Monocyte Chemoattractant Protein 1 (MCP1/CCL2) Biomarker Activity (AID 2283073). Particulars: primary human keratinocytes with fibroblasts; actives raise or lower the signal. In short, it runs like this:
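Human keratinocyte plus foreskin fibroblast primary co-culture exposed to chemical for 24 h. MCP-1 levels measured by ELISA. Bidirectional curve fitting relative to DMSO negative control as baseline.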

Read-out in assay [10]: Matrix Metallopeptidase 9 (MMP9), MMP9 (gene 4318)
Kind of assay: BSK_KF3CT_MMP9: BioMAP Diversity Plus: KF3CT Assay for Matrix Metallopeptidase 9 (MMP9) Biomarker Activity (AID 2283074).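 As to AC50: MMP9 protein level quantified by ELISA in the co-culture.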 Particulars: primary human keratinocytes with fibroblasts; actives raise or lower the signal. In short, it runs like this:
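Keratinocyte plus foreskin fibroblast human primary skin co-culture was dosed with chemical and MMP-9 was quantified by ELISA 24 h later. Bidirectional curve fitting used DMSO as negative control and activity baseline.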

Read-out in assay [11]: urokinase plasminogen activator (uPA), PLAU (gene 5328)
Kind of assay: BSK_KF3CT_uPA: BioMAP Diversity Plus: KF3CT Assay for urokinase plasminogen activator (uPA) Biomarker Activity (AID 2283075). Particulars: primary human keratinocytes with fibroblasts; actives raise or lower the signal. In short, it runs like this: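 Human keratinocyte plus foreskin fibroblast primary co-culture exposed to chemical for 24 h. uPA levels were quantified by ELISA, and activity was fitted bidirectionally against a DMSO negative-control baseline.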

Read-out in the next assay: CD40, CD40 (gene 958)
Kind of assay: BSK_LPS_CD40: BioMAP Diversity Plus: LPS Assay for CD40 Biomarker Activity (AID 2283076). The conditions noted are these: primary human HUVEC with PBMC; actives raise or lower the signal. In short, it runs like this:
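Primary human umbilical vein endothelial cells co-cultured with peripheral blood mononuclear cells, LPS-stimulated, were dosed with chemical and read 24 h later. CD40 levels were measured by ELISA and fitted bidirectionally against DMSO as negative control and baseline.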

Read-out in assay [12]: E-selectin (Homo sapiens) (UniProt P16581)
The assay is described as follows: BSK_LPS_Eselectin: BioMAP Diversity Plus: LPS Assay for Eselectin Biomarker Activity (AID 2283077). Particulars: primary human HUVEC with PBMC; actives raise or lower the signal. In short, it runs like this:
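Human umbilical vein endothelial cells co-cultured with peripheral blood mononuclear cells under LPS stimulation; E-selectin measured by ELISA 24 h after chemical dosing. Activity fitted bidirectionally against DMSO as negative control and baseline.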

Read-out in assay [13]: Interleukin-8 (IL8), CXCL8 (gene 3576)
The assay is described as follows: BSK_LPS_IL8: BioMAP Diversity Plus: LPS Assay for Interleukin-8 (IL8) Biomarker Activity (AID 2283078). Particulars: primary human HUVEC with PBMC; actives raise or lower the signal. In short, it runs like this:
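Human umbilical vein endothelial cells co-cultured with PBMC were stimulated with LPS; IL-8 levels were measured by ELISA 24 h after chemical dosing. Activity was fitted bidirectionally against DMSO as negative control and baseline.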

Assay [14] is described as follows: BSK_LPS_SRB: Viability Assessment in the BioMAP Diversity Plus: LPS Assay (AID 2283079).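 Also: total protein by sulforhodamine B absorbance as a cytotoxicity measure; measured one day after compound addition.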 The conditions noted are these: primary human HUVEC with PBMC. In short, it runs like this: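 Human umbilical vein endothelial cells co-cultured with PBMC (LPS system) were dosed for 24 h. Total protein was stained with 0.1% sulforhodamine B after 10% TCA fixation, read at 560 nm, and fitted bidirectionally against DMSO baseline.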

Read-out in assay [15]: Monocyte Chemoattractant Protein-1 (MCP1), CCL2 (gene 6347)
Kind of assay: BSK_LPS_MCP1: BioMAP Diversity Plus: LPS Assay for Monocyte Chemoattractant Protein-1 (MCP1) Biomarker Activity (AID 2283081).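 As to AC50: secreted MCP-1 protein quantified by ELISA in culture supernatant.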 The conditions noted are these: primary human HUVEC with PBMC; actives raise or lower the signal. In short, it runs like this: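 HUVEC plus PBMC co-culture (human primary cells, LPS system) exposed to test chemical for 24 h; MCP-1 measured by ELISA. Bidirectional curve fitting against DMSO baseline; parallel SRB total-protein staining flags overt cytotoxicity.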

Assay [16] can be described thus: BSK_LPS_PGE2: BioMAP Diversity Plus: LPS Assay for Prostaglandin E2 (PGE2) Biomarker Activity (AID 2283082). The conditions noted are these: primary human HUVEC with PBMC; actives raise or lower the signal. In short, it runs like this: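 HUVEC plus human PBMC co-culture stimulated with LPS; secreted PGE2 quantified by ELISA 24 h after chemical dosing. Activity fitted bidirectionally against DMSO baseline; parallel SRB staining (0.1% SRB after 10% TCA fixation, 560 nm) flags overt cytotoxicity.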

Read-out in assay [17]: Interleukin-1 alpha (IL1a), IL1A (gene 3552)
Kind of assay: BSK_LPS_IL1a: BioMAP Diversity Plus: LPS Assay for Interleukin-1 alpha (IL1a) Biomarker Activity (AID 2283080). Particulars: primary human HUVEC with PBMC; actives raise or lower the signal. In short, it runs like this: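 Human umbilical vein endothelial cells co-cultured with peripheral blood mononuclear cells were LPS-stimulated and exposed to test chemicals for 24 h. IL-1 alpha was quantified by ELISA, with bidirectional curve fitting against DMSO as the negative control and baseline.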

Read-out in assay [18]: Interleukin-1 alpha (IL1a), IL1A (gene 3552)
Kind of assay: BSK_KF3CT_IL1a: BioMAP Diversity Plus: KF3CT Assay for Interleukin-1 alpha (IL1a) Biomarker Activity (AID 2283070). Particulars: primary human keratinocytes with fibroblasts; actives raise or lower the signal. In short, it runs like this:
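Human keratinocyte plus foreskin fibroblast primary co-culture, sampled 24 h after chemical dosing. IL-1a measured by ELISA; responses fitted bidirectionally against DMSO baseline (negative control), so gain or loss of signal both count.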

These results are taken from PubChem BioAssay (EPA / NIEHS).

The term AC50 denotes the concentration at which the activity in the assay is half-maximal.

The source made the active and inactive calls. The calls were made as follows: active = hit-call score of the fitted dose curve at least 0.9, where 1 is the maximum; inactive = score below 0.9.

E-selectin (Homo sapiens), sequence (P16581 whole entry, looked up): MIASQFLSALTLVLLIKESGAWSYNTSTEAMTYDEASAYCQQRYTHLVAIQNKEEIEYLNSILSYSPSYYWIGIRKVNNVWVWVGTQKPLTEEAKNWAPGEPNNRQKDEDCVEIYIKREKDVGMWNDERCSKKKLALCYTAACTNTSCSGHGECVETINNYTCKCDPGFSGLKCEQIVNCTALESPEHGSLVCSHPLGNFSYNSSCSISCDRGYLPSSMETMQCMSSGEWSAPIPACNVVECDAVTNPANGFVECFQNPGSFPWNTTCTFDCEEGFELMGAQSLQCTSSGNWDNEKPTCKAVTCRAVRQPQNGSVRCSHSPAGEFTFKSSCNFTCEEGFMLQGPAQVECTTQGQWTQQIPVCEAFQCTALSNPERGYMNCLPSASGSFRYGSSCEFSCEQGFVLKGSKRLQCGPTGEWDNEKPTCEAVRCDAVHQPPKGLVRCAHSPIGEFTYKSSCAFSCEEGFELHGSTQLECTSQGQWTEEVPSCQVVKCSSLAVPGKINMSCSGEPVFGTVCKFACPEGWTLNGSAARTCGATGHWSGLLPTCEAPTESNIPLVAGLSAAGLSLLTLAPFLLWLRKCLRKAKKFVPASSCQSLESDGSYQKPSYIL

Regarding `Nc1ccc(Nc2ccccc2)cc1`, the outcome in assay [1], in assay [2], in [4], in [5], in assay [6] and in [7] was inactive. In addition, the result in [8], in assay [9], in assay [11] and in assay [14] was inactive. In addition, the concentration at half-maximal activity (AC50) in assay [3] is 5.54 µM (active); in [10], 3.97 µM (active); with CD40, CD40 (gene 958), 3.97 µM (active); in assay [12] it was 12.9 µM (active); in assay [13], 11.2 µM (active); in assay [15] it was 8.02 µM (active). Besides, the AC50 in assay [16] was 1.44 µM (active).
With `CC1(C)C(=O)N(Br)C(=O)N1Br`, the outcome in [1], in assay [2], in assay [3], in assay [4], in assay [5] and in assay [6] was inactive. Also, the outcome in assay [7] is “inactive”; in assay [8], “inactive”; in [9] it was “inactive”; in assay [10], “inactive”; in assay [11] it was “inactive”; with CD40, CD40 (gene 958), “inactive”. The outcome in assay [13], in assay [14], in assay [17] and in [15] was inactive.
For the compound `CCCCC(CC)COC(=O)CCCCCCCCC(=O)OCC(CC)CCCC` (stereo not given), the result in [1], in assay [2], in assay [3], in [4], in assay [5] and in assay [6] was inactive. Besides, the outcome in [7] was “inactive”; in assay [8], “inactive”; in assay [10], “inactive”; in assay [11], “inactive”; with CD40, CD40 (gene 958), “inactive”; in assay [13] it was “inactive”. Moreover, the outcome in assay [14] and in [17] was inactive. In assay [9], the AC50 was 3.97 µM (active).
With `CCOC(=O)COc1ccc2c(c1)CC(NCC(O)c1cccc(Cl)c1)CC2` (stereo not given), the AC50 was 26.8 µM (active) in assay [1]; 33.9 µM (active) in [2]; 21.9 µM (active) in assay [3]; 29 µM (active) in the assay with CD40, CD40 (gene 958); 27.4 µM (active) in assay [13]; 28.4 µM (active) in [14]. For the same compound, the AC50 is 18.3 µM (active) in [17] and 29.2 µM (active) in [15]. Moreover, the result in assay [4], in [5], in [6], in assay [7], in [8] and in assay [9] was inactive. The result in [10] and in assay [11] was inactive.
As for `O=C(O)c1cccc(Oc2ccccc2)c1`, the outcome in assay [1], in assay [2], in [3], in [4], in assay [5] and in [6] was inactive. Further, the result in [18], in assay [7], in [8], in [9], in assay [10] and in assay [11] was inactive. Besides, the outcome with CD40, CD40 (gene 958) is “inactive”; in [13], “inactive”; in [14], “inactive”; in assay [17], “inactive”; in [16], “inactive”.
Regarding `O=C1CCCCCN1`, the outcome in [1], in assay [2], in assay [3], in assay [4], in assay [5] and in [6] was inactive. Besides, the outcome was “inactive” in assay [7]; “inactive” in assay [8]; “inactive” in [9]; “inactive” in [10]; “inactive” in assay [11]; “inactive” in the assay with CD40, CD40 (gene 958). Also, the outcome in assay [13], in assay [14], in assay [17] and in [15] was inactive.
Consider `Cc1ccc(N)cc1O`, for which the outcome in assay [1], in assay [2], in assay [3], in assay [4], in [5] and in [6] was inactive. In addition, the outcome in assay [18], in assay [7], in assay [8], in assay [9], in [10] and in assay [11] was inactive. The outcome in the assay with CD40, CD40 (gene 958) is “inactive”; in [13] it was “inactive”; in assay [14] it was “inactive”; in assay [17] it was “inactive”; in assay [15], “inactive”. In addition, the half-maximal activity concentration (AC50) in assay [16] was 4.87 µM (active).
